# In the supplement of paper PMC6555819:
# Experiments:
# Assay in all cases: PBM binding z-score (relative to random genomic background probes); higher = stronger binding; sequences stand for … in GC…GCGATTGACAGCGTAGAATGAAGG
# [1] = tested on: RARb homodimer (NR concentration 270 nM)
# Procedure, shortened: (§1)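 Regression normalization was applied to scanned fluorescence from custom Agilent 4×180K protein-binding microarrays. Before scanning, arrays were incubated 1 h with ligand-free nuclear receptor dimers, and binding was detected with antibodies against each partner (one per run). Binding z-scores use the random background probes as reference.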
# [2] = tested on: RARg:RXRa (NR concentration 270 nM, RXRa partner concentration 90 nM)
# Procedure, shortened: as §1
# [3] = tested on: RARg homodimer (NR concentration 270 nM)
# Procedure, shortened: as §1
# [4] = tested on: RXRa DBDmut IVT, anti-RXR (DBD mutation: RXRa K156A/R161A, NR concentration 90 nM)
# Procedure, shortened: as §1
# [5] = tested on: RXRa homodimer (NR concentration 180 nM)
# Procedure, shortened: as §1
# [6] = tested on: THRa:RXRa (NR concentration 90 nM, RXRa partner concentration 90 nM)
# Procedure, shortened: as §1
# [7] = tested on: THRa homodimer (NR concentration 90 nM)
# Procedure, shortened: as §1
# [8] = tested on: VDR homodimer (NR concentration 270 nM)
# Procedure, shortened: as §1
Sequence,PBM binding z-score [1],PBM binding z-score [2],PBM binding z-score [3],PBM binding z-score [4],PBM binding z-score [5],PBM binding z-score [6],PBM binding z-score [7],PBM binding z-score [8]
GTACCAAGGTGAAGAGGTCGTTGATGAGTAGGCG,2.46,3.26,1.79,0.608,2.65,2.47,1.09,2.21
TCTCGGAGTACACGAAAGGTCAGAGCTCGACATC,4.24,3.91,3.72,1.14,3.87,3.02,0.15,0.908
GGAACGAGGGCACAGTTGATAGCATCTGTCGACG,0.918,1.28,1.61,1.69,0.922,1.08,-0.317,0.774
GCTAGTTGGTCAGTAAAAGGTCACGCACCGGTCG,5.17,6.19,5.77,0.692,6.35,3.75,2.43,2.07
CGAACTAGGCCATTGACAGGACAGTGAATAGTAA,0.319,0.281,0.586,0.349,0.0322,0.198,-0.102,-0.193
CGTCCAAGGTCAATGTCAGTGAAAGAGACTCGAA,3.64,5.4,5.96,3.62,4.79,3.57,1.84,2.02
AGAATGAGGTTATTATGATCAGGGAATTGCGGTC,0.795,1.07,0.882,2.21,1.7,2.21,1.08,1.41
GGAACGAGGGCAAAGTTGATATCATCTGTCGACG,1.26,2.14,1.97,2.81,1.96,1.32,0.0109,1.29
ATATGTAGGTTACATCTGGGTCATTCAGGCTATG,3.02,3.33,2.31,0.961,2.38,3.17,1.31,1.8
CATACAGGGTCAGTTAGGCCAGAGTAGGGACGGC,2.87,3.61,3.84,1.68,2.94,2.77,1.04,1.69
CGTCGAAGTTCAAGGTAACGTAACAGAAAGCAGC,1.95,2.79,3.25,3.69,2.21,2.07,0.792,1.74
CAAACTAGGTCAAAGGTCATAGTCGAGCCAACCA,5.28,8.65,6.91,2.92,10.3,4.84,1.91,3.55
ATCTCTAGGTGAGACTCAGTTCAGTGAAGAACGC,0.564,0.527,0.376,0.062,0.00106,0.954,0.42,0.761
TGTCAAAGTTCAAAGGTATCGTAAGTATCCACAC,3.71,5.75,6.26,4.47,6.28,2.56,-0.19,4.53
AGTCAAAGCTCAGGACGAGGTAACGTAAAGCACG,-0.228,0.0301,0.2,-0.664,-0.013,1.86,1.21,-0.138
ATTGAAAGGTCGTGAGGTGAGTATACAGAAAGGC,3.49,4.76,4.06,1.2,5.39,3.77,1.94,1.4
ATACCAAGGTGCTCGTGAGGTCGTTGATACTAAC,1.4,0.626,0.196,0.552,0.882,3.31,2.12,2.55
AGAACGAGGGCCATGAGTTGATAGCACGGGTGGC,0.111,0.395,0.308,-0.019,0.448,-0.138,-0.79,0.371
CCTATTATTTGACCATAAGGGCAACCGAAGCTCG,2.16,1.05,1.21,1.06,0.762,1.83,2.31,2.19

Sequence,PBM binding z-score [1],PBM binding z-score [2],PBM binding z-score [3],PBM binding z-score [4],PBM binding z-score [5],PBM binding z-score [6],PBM binding z-score [7],PBM binding z-score [8]
GCTTACGGGTCAAAGGGTATAGCATGAATAGAAT,2.63,5.24,4.04,2.41,7.03,2.8,-0.191,1.45
TCATATAGGAAATACAGGTGAAAGTCGGCATCTA,0.167,0.527,0.553,2.12,1.37,0.441,0.299,0.241
CCTAGTTGGTAAGGAGGTCACACACCGGATATGA,3.85,3.75,3.06,0.539,4.06,3.44,2.35,2.37
ACTAGCAGGCCAAGTTTGGGTCACTCAGACAAAG,2.13,2.11,1.41,0.0571,0.7,2.33,0.94,0.117
CCTTACGGGTCACGCGGTTATAGCACGACGAGCG,3.87,5.86,5.88,1.3,6.68,3.17,0.416,1.19
AGAATGAGGGCAATGAGTTGATAGCACGGGTGGC,1.18,1.31,1.47,2.27,0.95,1.59,0.363,3.47
CCTACTGGGCCATCAGGTCATGGATATCAACGTT,2.95,2.25,2.22,-0.124,1.66,3.47,3.47,0.959
CCTAGCAGGCCAGGATCACTCAAGCATTTCGCTT,-0.596,-0.33,-0.385,-0.0229,-0.232,-0.455,-0.257,-0.251
TAGCCTAGGTCAGAACGGGCCAGTATACGCTATA,1.79,2.22,2.92,-0.315,1.19,2.46,-0.361,-0.307
TGTCAAAGTTCAAAGATAACGTAAGTATCCACAC,3.35,5.44,6.18,4.22,4.6,1.86,-0.41,3.32
CAAACTCGGTCACAGAGGTCAAAGTCCGTGCGTA,5.29,6.57,6.96,2.49,6.63,4.04,1.73,5.74
ATCTCTAGGTAAGACTCAGATCAGTGAAGAACGC,-0.0502,0.253,0.295,0.0225,0.0293,0.242,0.333,0.414
ACTATTAGTTGACTTAGCGCAACCGATACGACGC,-0.331,0.0723,0.494,0.553,0.244,-0.258,-0.16,0.12
ACTCGGAGCACAAAGGTCAGAGCTACGCCAGTGA,4.45,5.16,5.11,0.345,4.98,2.63,-0.28,0.477
ACAAACAGGTGATGAAGGTAACTCAGGCTATCAT,0.731,0.443,0.626,0.298,0.602,1.19,0.203,0.203
CCGACTGGGGCAGAAAGGTTACCATACCATCCGG,1.96,1.73,1.25,-0.648,1.61,0.85,-0.396,-0.314
TCTAGAAGGCCAGAGGGTCACTCAAGAGGTACGG,3.16,3.17,2.72,0.844,3.03,1.75,-0.0793,0.435
ATCTCTAGGTAAAGATAGTTAAGTGAATGCAAAT,-0.639,0.108,0.448,-0.348,-0.199,0.104,-0.211,-0.177
TCATATAGGTAAAAGGTGGAAGTCGGTGTGGTAA,0.589,0.466,-0.0176,1.55,1.54,0.305,0.294,0.281

Sequence,PBM binding z-score [1],PBM binding z-score [2],PBM binding z-score [3],PBM binding z-score [4],PBM binding z-score [5],PBM binding z-score [6],PBM binding z-score [7],PBM binding z-score [8]
ACTAGCATGCCAAGTTTGGGTCACTCAAACAAAG,1.71,1.43,0.744,-0.167,0.674,2.19,0.882,0.673
TCATATAGGTAAACTGGTGAAAGTCCGTAAGTTA,0.366,0.0786,-0.0648,1.19,0.361,0.34,0.281,0.358
ACTATTAGTTGAGACGAGGCCAACCGATAGGTTG,0.728,0.273,0.272,0.0149,0.182,2.57,0.433,0.394
CGTGCTAGGTCAATGGTCAGCTAAAGCAGCTCGC,2.95,3.8,4.95,1.67,2.31,2.23,0.655,0.301
ACTATTAGTTGACTTAGGGCAACGGATACGACGC,0.939,0.643,1.01,0.466,0.497,1.47,0.279,-0.0346
TATACAGCGTCAAAGGCCAGAGTACGAATGTCGA,0.415,0.284,0.525,-1.06,0.258,-0.433,-1.11,-0.0431
TCGAGCAGGTTACCAATGGGGCATTCAGCTTTCT,0.557,1.36,0.389,-0.436,0.616,0.235,-0.786,-0.843
GTAACGAGGGCATTCGAGTTGATAGCATGGCGAT,0.944,1.34,1.45,2.91,0.914,3.18,-0.244,3.97
ATATGTAGGTTATCGCGTCATTCAGTTTGCGCAT,0.515,0.647,0.634,0.806,1.03,0.388,0.235,0.254
CCTTGTTGGTCAAGGTCACACACGCTATAGGTAC,4.53,4.56,4.95,1.83,4.51,4.31,4.1,3.13
ACTATTAGTTGTGACGAGGGCAACCGATAGGTTG,1.21,0.579,0.719,0.601,0.491,1.32,0.209,0.862
AGTCACAGTTCATCTAGGTAACGTAAGATATGCT,1.67,2.47,2.66,3.33,2.05,2.13,0.362,3.1
TCATGTAGGTAAATGCTAGGTGAAAGTCCGATCT,0.541,0.226,0.15,1.26,0.398,1.28,0.741,0.319
TAGCCTAGGTCATGGTCCAGTATACCACGCGAAC,3.04,3.96,4.28,0.681,3.51,3.39,1.75,0.777
CTCGTAAGGTCGGTTGAGGTGAGTATACGGATAA,1.99,1.89,2.09,1.26,1.44,5.11,2.39,0.937
CCTTACGGGTCACGAGGTTAGAGCACGACGAGCG,3.63,6.04,5.46,2.04,6.47,3.45,0.765,1.84
CCTACTAGGCCAAGGTCATTGATCAGTCAAAGCA,3.74,3.86,3.68,2.31,3.64,3.52,3.01,3.34
TCTTGTAGAGCAAGCAGGTTAAGAAAGCCTGAGT,-0.297,-0.441,-0.538,-0.187,-0.0799,-0.2,-1.05,-0.461
